Source: PubChem BioAssay (several laboratories)
BoNT A protease: BoNT/A light chain protease inhibitors, primary screen, biochemical, flow cytometry, MLPCN library; inhibition, % at 10 µM; Botulinum neurotoxin type A light chain protease (Clostridium botulinum A str. ATCC 3502); multiplex microsphere protease substrate cleavage; AID 588499, 2011; 360,000 compounds, 0.17% hits; also: plate controls were buffer without enzyme for full effect and enzyme alone for no effect
Bead autofluor: compound fluorescence in toxin protease inhibitor counterscreen; 360,000 compounds, 3.1% hits; compound autofluorescence counterscreen, microsphere flow cytometry; stronger effect = higher value; AID 624483; fluorescence intensity (test concentration not listed); in the data active = fluorescence intensity above about 16000; inconclusive = no clear call, values can overlap the other calls
Anthrax LF inh2: Bacillus anthracis LF protease inhibitors, primary screen, biochemical, multiplex microsphere, MLPCN library. multiplex microsphere protease cleavage assay. inhibition, % at 10 µM. 360,000 compounds, 0.12% hits; also: plate controls were buffer without enzyme for full effect and enzyme alone for no effect
Target sequence (P15917 whole entry, looked up): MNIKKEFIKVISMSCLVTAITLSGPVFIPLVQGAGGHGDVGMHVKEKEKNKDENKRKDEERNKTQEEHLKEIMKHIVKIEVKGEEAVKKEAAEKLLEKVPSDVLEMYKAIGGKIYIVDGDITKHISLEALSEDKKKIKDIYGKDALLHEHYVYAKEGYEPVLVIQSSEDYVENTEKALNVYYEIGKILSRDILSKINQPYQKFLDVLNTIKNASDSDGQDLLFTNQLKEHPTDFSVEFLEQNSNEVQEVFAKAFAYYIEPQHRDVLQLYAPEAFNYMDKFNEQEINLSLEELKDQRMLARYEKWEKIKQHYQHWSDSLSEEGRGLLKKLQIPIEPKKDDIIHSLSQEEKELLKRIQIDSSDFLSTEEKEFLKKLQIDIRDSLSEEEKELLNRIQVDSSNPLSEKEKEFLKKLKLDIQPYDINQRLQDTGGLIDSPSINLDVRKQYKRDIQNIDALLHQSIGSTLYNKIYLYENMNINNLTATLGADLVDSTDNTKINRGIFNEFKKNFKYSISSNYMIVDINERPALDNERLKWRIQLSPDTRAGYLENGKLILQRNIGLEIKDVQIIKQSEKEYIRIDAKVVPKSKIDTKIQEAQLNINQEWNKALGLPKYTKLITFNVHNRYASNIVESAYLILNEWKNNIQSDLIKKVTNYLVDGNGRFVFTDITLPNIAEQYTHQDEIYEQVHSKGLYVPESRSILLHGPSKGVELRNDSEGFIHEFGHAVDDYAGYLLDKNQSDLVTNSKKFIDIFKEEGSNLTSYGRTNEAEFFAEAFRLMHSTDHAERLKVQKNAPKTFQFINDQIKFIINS
FBA Mtb inh: Mtb FBA enzyme inhibitors, primary screen, biochemical, fluorescence, strain H37Rv | Fructose-bisphosphate aldolase (Mycobacterium tuberculosis (strain ATCC 25618 / H37Rv)), … | inhibition, % at 1 µM | AID 588726, 2011 | purified M. tuberculosis FBA, fluorescence read-out | 360,000 compounds, 2.3% hits; in the data active = inhibition above about 27%;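 also: 0% = vehicle and 100% = reference inhibitor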
BoNT F protease: BoNT/F light chain protease inhibitors, primary screen, biochemical, flow cytometry, MLPCN library | Botulinum neurotoxin type F light chain protease (Clostridium botulinum) | Multiplex microsphere protease cleavage assay | inhibition, % at 10 µM | 360,000 compounds, 0.22% hits | AID 588497, 2011; in the data active = inhibition above about 35%, passing the limit was not always enough; inconclusive = no clear call, values can overlap the other calls; also: plate controls were buffer without enzyme for full effect and enzyme alone for no effect
GDH-TPI inh: GDH-TPI coupling enzyme inhibitors, primary screen, artefact control for M. tuberculosis FBA inhibitor project, biochemical, absorbance, full deck | GDH-TPI coupled enzyme counterscreen, NADH absorbance | inhibition, % at 4.8 µM | 360,000 compounds, 1.2% hits; in the data active = inhibition above about 30%;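 also: 0% = DMSO wells and 100% = wells lacking the enzyme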
Numbers without * were called inactive; ? = inconclusive; nt = no result given; + = active, no number; ! = a repeat was not active. Most compounds without a hit are left out; they make up all but 6.6% or so of the library. Rule as the data show it, unless noted: active = inhibition above about 30%; inconclusive = no clear call, values can overlap the other calls; inactive = below that.

SMILES	BoNT A protease	Bead autofluor	Anthrax LF inh2	FBA Mtb inh	BoNT F protease	GDH-TPI inh
COc1ccc(-c2csc(NC(=O)C3COc4ccccc4O3)n2)cc1OC (stereo unspecified)	-1	5544	2	-4	-4	-4
CCN(CCCNC(=O)COc1cc(=O)n(CC)c2ccccc12)c1ccccc1	?	19587*	-3	1	-1	-2
COc1ccc(CNC(=O)C2CCCN2C(=O)Nc2cccc(Cl)c2)cc1 (stereo unspecified)	0	3673	1	-1	-2	6
O=C(CSCc1ccc(Cl)cc1)NCc1ccccn1	0	2075	0	-4	-2	0
O=C(c1ccco1)N1CCN(C(=O)c2nn3cccnc3c2Cl)CC1	0	22749*	-1	3	-1	-4
O=C(NC(=S)Nc1ccc(O)cc1)c1ccccc1Cl	0	3528	-2	-1	0	2
CSc1ccccc1C(=O)NC1CCCCC1	2	22309*	-5	-2	1	4
O=C(NCCOc1ccccc1)c1cc(C(=O)NCCOc2ccccc2)cc([N+](=O)[O-])c1	2	10957	-8	-3	-1	-7
CC(=O)N1CCCc2cc(S(=O)(=O)NC(C(=O)NC(C)c3ccccc3)C(C)C)ccc21 (stereo unspecified)	-1	16474*	1	0	-1	10
Cc1cc(C)n2nc(SCCC(=O)NCCc3ccccc3)nc2n1	3	18555*	-1	2	0	-2
CCOc1ccccc1C1C(C#N)=C(N)Oc2cc(C)n(C)c(=O)c21 (stereo unspecified)	?	21644*	0	0	5	-3
Cc1cccc(C(=O)NNC(=O)c2cccc(C)c2)c1	0	1825	0	0	-5	7
Cn1c(N)c(NC(=S)NC2CCCCC2)c(=O)n(C)c1=O	0	2867	7	-1	-1	7
COCCn1c(SCC(=O)Nc2ccc3c(c2)OCCO3)nnc1-c1c[nH]c2ccccc12	2	22982*	-5	2	0	-7
COc1ccc2c(c1)C1(Nc3ccccc3-c3nc4ccccc4n31)C(=O)N2 (stereo unspecified)	2	8649	2	0	4	8
Cn1c(=O)c2c(-c3ccccc3)n(-c3cc(Cl)c([N+](=O)[O-])cc3O)cc2n(C)c1=O	-18	21612*	-20	0	-127	nt
COCC1CCN(Cc2c(C(=O)N3CCc4ccccc4C3)nc3ccc(Cl)cn23)C1 (stereo unspecified)	3	5592	6	1	8	-1
CC(C)(C#CCN1CCCCC1)OCCOC(c1ccccc1)c1ccccc1	-1	2133	-4	1	-5	0
CCCc1cc(=O)n2[nH]c(C)nc2n1	-2	24470*	-2	3	-3	1
CCN(Cc1ccccc1)Cc1c(C)[nH]c2c(C)c(C)ccc2c1=O	?	20905*	-4	7	-4	-1
CCC(=O)/C=C1/Sc2ccc(OC)cc2N1CCO	-2	5619	-1	-7	-6	12
COc1ccc(C(=O)N/N=C/C2CC=CCC2)cc1OC (stereo unspecified)	0	4129	1	2	-1	-6
CN(CC(=O)Nc1ncn[nH]1)S(=O)(=O)c1cc(Cl)ccc1Cl	1	6255	-3	-2	-2	2
CCOC(=O)C1(C)CCN1C(=O)c1cccc2ccccc12 (stereo unspecified)	0	3400	0	-1	8	-4
COc1ccc(/C(O)=C/Sc2nnc(Cc3ccccc3)o2)cc1	-2	24165*	-6	-5	-4	-1
SMILES	BoNT A protease	Bead autofluor	Anthrax LF inh2	FBA Mtb inh	BoNT F protease	GDH-TPI inh
O=C(NCC1CCCO1)c1cnn2c(C(F)F)cc(C3CC3)nc12 (stereo unspecified)	-2	6485	2	11	-4	2
Cc1cc(C(=O)Cn2cnc3ccc(Cl)cc3c2=O)c(C)n1C1CC1	-1	3059	-1	0	-6	2
O=C(COC(=O)C1CC2C=CC1C2)Nc1ccc2c(c1)OC(F)(F)O2 (stereo unspecified)	0	16493*	-1	-3	1	11
COc1ccc(C(=O)Nc2nnc(S(=O)(=O)N3CCC(C)CC3)s2)cc1OC	nt	nt	nt	4	nt	46*
CSCCC(NC(=O)c1ccc(Cl)cc1Cl)C(=O)NCC(c1cccs1)N(C)C (stereo unspecified)	0	3870	4	-5	-2	7
NC(=O)c1nc(C2CCCCC2)nc2c1[nH]c(=O)n2-c1ccc(F)cc1	0	4964	2	6	-8	2
O=C(NCCc1ccccc1)c1ccc(NCC2CCCO2)c([N+](=O)[O-])c1 (stereo unspecified)	1	4593	-2	-1	0	-1
CC(=O)Nc1ccc(S(=O)(=O)Nc2cc(C)cn(Cc3ccccc3)c2=O)cc1	-3	5135	0	70*	-4	8
CCOc1ccc(C(c2c(NC(=O)c3ccco3)sc(C)c2C)N2CCOCC2)cc1 (stereo unspecified)	-1	4093	-8	6	-2	26
N#Cc1ccc(S(=O)(=O)N2CCC(C(=O)N3CCN(Cc4ccc5c(c4)OCO5)CC3)CC2)cc1	-1	4434	-8	0	-11	4
CCCCNC(=O)c1ccc(CNc2c(N3CCC(C(=O)OCC)CC3)c(=O)c2=O)cc1	0	23374*!	-4	1	-4	10
CC1(c2nc3ccccc3[nH]2)c2ccccc2C(=O)N1Cc1ccccn1 (stereo unspecified)	0	6182	1	nt	5	nt
O=C(NCc1ccc(F)cc1)c1cccc2c1C(=O)c1ccc(N3CCC(Cc4ccccc4)CC3)cc1S2(=O)=O	19	8272	33*	2	23	14
O=S(=O)(Nc1ccc2c(c1)nc1n2CCOC1)c1ccccc1	6	19895*	2	2	12	2
Cn1c(O)c(/C=N/c2ccccn2)c(=O)n(C)c1=O	0	8155	6	1	6	33*
CCC1NC(=O)c2cccnc2-n2c1nc1cc(F)ccc1c2=O (stereo unspecified)	0	3753	-1	0	0	6
O=C(Nc1sc2c(c1C(=O)NCc1cccnc1)CCCC2)c1ccco1	0	22004*	0	0	0	28
COc1cccc(-c2cc(C(=O)Nc3c(C)n(C)n(-c4ccccc4)c3=O)no2)c1	0	3390	0	2	1	6
Cn1c(SCC(=O)NCCc2ccccc2)nnc1C1CCCCC1	-4	4260	6	1	-11	-2
CC(C)(C)C1CCc2onc(C(=O)N3CCOCC3)c2C1 (stereo unspecified)	0	11821	1	0	0	7
CCOc1c(OC)ccc2c3c(c(=O)oc12)CCCC3	1	22747*	-3	19	3	9
